Source: PubChem BioAssay
EPAC2 antagonist: blocks human EPAC2 exchange factor | Q8WZA2 | EPAC2 GEF exchange of Rap1B-BODIPY-GDP, fluorescence | Potency, µM (highest dose often 114 µM), without a hit: at the top dose activity, negative = inhibition, hits mostly inhibitors | 360,000 tested, 0.18% active | AID 720708; also: potency is read from the fitted curve at half-maximal effect; % is scaled to controls: 0 for no effect and ±100 for the full control effect; nearly all actives have a fitted effect of over 45% in size
EPAC1 agonist: agonists of human EPAC1 | O95398 | Potency, µM (series often up to 154 µM), for the others: top-dose activation, usual class: activators | 360,000 tested, 0.073% active | AID 720707 | EPAC1 agonist qHTS, biochemical assay; response scale: 100% = response to 6.5 mM cAMP; also: potency is read from the fitted curve at half-maximal effect; nearly all actives have a fitted effect of over 60% in size
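Nucleotide exchange by EPAC1 (100 nM) on Rap1B–BODIPY-GDP (250 nM) in the presence of 50 uM GDP is tracked fluorescently at 480/540 nm over 30 min. Signals are normalized to a 6.5 mM cAMP control.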
IL-2 act: activators of IL-2; IL-2 activation reporter assay, cell-based qHTS; stimulated with anti-CD3/CD4/CD28 beads; in transgenic mouse T cells; 360,000 tested, 0.065% active; activation, % (series mostly up to about 46 µM); in the data active = activation above about 50%; inconclusive = mostly about 30% to 49%; also: 0% is about no effect
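Quantitative HTS in unstimulated transgenic mouse T cells, with memory T cells as non-tolerant control and PMA/ionomycin as tolerance-bypass control. Compound pretreatment lasted 60 minutes before 18 h bead stimulation; EGFP/DsRed fluorescence read.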
PKM2 act: increases activity of human pyruvate kinase M2; Potency, µM (series often up to 57.5 µM), for inactives: at the highest dose activation, hits mostly activators; AID 1631; 260,000 tested, 0.34% active; purified PKM2, Kinase-Glo ATP luminescence, activation; response scale: 0% is enzyme alone, no compound; P14618; also: potency is read from the fitted curve at half-maximal effect; % is scaled to controls: 0 for no effect and ±100 for the full control effect; nearly all actives have a fitted effect of over 55% in size
Target sequence (P14618 whole entry, looked up): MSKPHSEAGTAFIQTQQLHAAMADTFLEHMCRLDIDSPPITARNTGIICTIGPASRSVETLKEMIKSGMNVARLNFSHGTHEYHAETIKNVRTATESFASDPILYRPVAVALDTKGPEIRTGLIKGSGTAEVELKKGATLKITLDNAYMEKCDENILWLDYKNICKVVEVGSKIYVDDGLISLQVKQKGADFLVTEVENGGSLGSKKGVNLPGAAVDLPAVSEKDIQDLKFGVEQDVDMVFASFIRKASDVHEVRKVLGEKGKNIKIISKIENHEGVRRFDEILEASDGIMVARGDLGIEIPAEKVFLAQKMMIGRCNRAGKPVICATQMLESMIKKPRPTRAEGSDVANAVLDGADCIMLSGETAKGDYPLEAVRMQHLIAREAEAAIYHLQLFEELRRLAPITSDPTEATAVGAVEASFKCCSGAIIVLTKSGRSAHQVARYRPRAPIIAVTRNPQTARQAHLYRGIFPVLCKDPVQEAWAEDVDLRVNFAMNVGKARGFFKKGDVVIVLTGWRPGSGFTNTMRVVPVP
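Purified hPK-M2 (>95% pure) converted ADP (0.1 mM final) to ATP with 0.5 mM PEP in 50 mM imidazole pH7.2, KCl, MgCl2, Tween 20, BSA; 1 h at room temperature. ATP detected by Kinase-Glo luminescence.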
EPAC1 antagonist: blocks human EPAC1 exchange factor; O95398; 360,000 tested, 0.14% active; EPAC1 GEF assay, Rap1b-BODIPY-GDP exchange fluorescence; AID 720709; Potency, µM (titrated, usually from 115 µM), for inactives: at the highest dose activity change, negative = inhibition, actives largely listed as inhibitors;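 also: potency is read from the fitted curve at half-maximal effect; plate controls were vehicle for no effect and positive control for full effect; nearly all actives have a fitted effect of over 50% in size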
EPAC2 ag: agonists of human EPAC2 (RAPGEF4). Q8WZA2. EPAC2 activation, biochemical qHTS; response scale: 100% = 6.5 mM cAMP response. Potency, µM (doses to about 154 µM), without a hit: at the highest dose activation, most hits filed as activators. 360,000 tested, 0.079% active; also: potency is read from the fitted curve at half-maximal effect; nearly all actives have a fitted effect of over 50% in size
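EPAC2 (100 nM) mixed with Rap1B loaded with BODIPY-GDP (250 nM) plus 50 uM unlabeled GDP; compounds pinned in, 5 min RT, then read every 5 min for 30 min (ex 480, em 540 nm). Normalized to cAMP control.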
Numbers without * were called inactive; [ ] = dose if it differs, or a comment. In the library only some 0.64% were active in any assay of this set; here they are far more common. Unless noted, calls follow the shape of the dose curve; as a rule, active = well fitted curve in the direction sought with a large enough effect; inconclusive = small, poorly fitted or top-dose-only effect, or another doubt; inactive = no such curve, though single readings can be large; an effect the other way counts as inactive or inconclusive.

What do the screens show for `Cn1c(SCc2nc3ccccc3[nH]2)nnc1-c1cccs1`?
EPAC2 antagonist: 2%; EPAC1 agonist: -4%; IL-2 act: 0; PKM2 act: -3%; EPAC1 antagonist: 1%; EPAC2 ag: -2%

How did COc1ccc(S(=O)(=O)N2CCC(n3cnc4cc(C(F)(F)F)ccc43)CC2)cc1 do in these assays?
EPAC2 antagonist: -13%; EPAC1 agonist: -1%; IL-2 act: 1; PKM2 act: 18%; EPAC1 antagonist: -1%; EPAC2 ag: 13%

Results for O=C(O)COc1ccccc1/C=N/NC(=O)CSc1nnc(SCc2ccc(Cl)cc2)s1 ?
EPAC2 antagonist: -15%; EPAC1 agonist: 0%; IL-2 act: 1; PKM2 act: -2%; EPAC1 antagonist: 11%; EPAC2 ag: -2%

What do the screens show for `COc1ccc(NC(=O)COC(=O)c2cccn2C)cc1S(=O)(=O)N1CCCCC1`?
EPAC2 antagonist: -12%; EPAC1 agonist: 3%; IL-2 act: -1; EPAC1 antagonist: 4%; EPAC2 ag: 9%

What do the screens show for `O=C1C2C3C=CC(CO)(O3)C2C(=O)N1c1ccccc1-c1ccccc1` (configuration not stated)?
EPAC2 antagonist: -15%; EPAC1 agonist: 16%; IL-2 act: -2; PKM2 act: 32µM*; EPAC1 antagonist: -7%; EPAC2 ag: 8%

Results for Oc1ccc(NCc2cccc(OCc3ccccc3)c2)cc1 ?
EPAC2 antagonist: inconclusive; EPAC1 agonist: -13%; IL-2 act: -3; PKM2 act: inconclusive; EPAC1 antagonist: 32µM*; EPAC2 ag: 7%

What do the screens show for `Cc1ccc(S(=O)(=O)N2CCN(c3cnn(-c4ccccc4)c(=O)c3Cl)CC2)cc1`?
EPAC2 antagonist: 3%; EPAC1 agonist: -1%; IL-2 act: -3; PKM2 act: 1%; EPAC1 antagonist: 10%; EPAC2 ag: 7%

Results for CN1/C(=C\C=C2/SC(=S)NC2=O)C(C)(C)c2ccccc21 ?
EPAC2 antagonist: 98%; EPAC1 agonist: 63µM*; IL-2 act: 6; PKM2 act: -19%; EPAC1 antagonist: 49%; EPAC2 ag: 63µM*

What do the screens show for `CCOC(=O)C1=C(N)c2ccccc2CC1C1CCCC1` (configuration not stated)?
EPAC2 antagonist: 16µM*; EPAC1 agonist: -13%; IL-2 act: 0; PKM2 act: 1%; EPAC1 antagonist: -6%; EPAC2 ag: 0%

What do the screens show for `CO/N=C(\Cn1ncc(N2CCCC2)c(Cl)c1=O)c1ccc(Cl)cc1`?
EPAC2 antagonist: 0%; EPAC1 agonist: 6%; IL-2 act: 0; PKM2 act: 14µM*; EPAC1 antagonist: 10%; EPAC2 ag: 18%

Results for CCc1ccc(CCC(=O)Nc2nccs2)o1 ?
EPAC2 antagonist: -2%; EPAC1 agonist: -1%; IL-2 act: -1; PKM2 act: -2%; EPAC1 antagonist: 4%; EPAC2 ag: 7%

Results for O=C(c1ccco1)N1N=C(c2cccs2)CC1c1ccc(F)cc1 (configuration not stated) ?
EPAC2 antagonist: -2%; EPAC1 agonist: 12%; IL-2 act: 3; PKM2 act: -10%; EPAC1 antagonist: -1%; EPAC2 ag: 13%

Results for COc1ccc(C(C)(C)C)cc1NC(=O)c1[nH]c(C)c(C(C)=O)c1C ?
EPAC2 antagonist: -22%; EPAC1 agonist: 20%; IL-2 act: -1; PKM2 act: 18µM*; EPAC1 antagonist: 5%; EPAC2 ag: 0%

Results for CC(C)NC(=O)NC(=O)CSc1nnc(COc2ccccc2Cl)o1 ?
EPAC2 antagonist: 3%; EPAC1 agonist: 3%; IL-2 act: 0; PKM2 act: 1%; EPAC1 antagonist: 13%; EPAC2 ag: -10%

Results for Cc1ccc(-c2nc3cnccn3c2Nc2ccc3c(c2)OCO3)o1 ?
EPAC2 antagonist: -10%; EPAC1 agonist: -3%; IL-2 act: 1; PKM2 act: 10µM*; EPAC1 antagonist: -4%; EPAC2 ag: 5%

Results for O=C(Nc1cccc(C(F)(F)F)c1)C1Cc2c(-c3ccccc3)ccnc2O1 (configuration not stated) ?
EPAC2 antagonist: inconclusive; EPAC1 agonist: -13%; IL-2 act: 2; EPAC1 antagonist: -7%; EPAC2 ag: 0%

How did Cc1cc(C)cc(N(CC(=O)NC2CCCC2)C(=O)CNC(=O)c2cccs2)c1 do in these assays?
EPAC2 antagonist: 20%; EPAC1 agonist: -7%; IL-2 act: 0; PKM2 act: -2%; EPAC1 antagonist: 6%; EPAC2 ag: 1%

How did CC(Oc1ccc(-c2nnco2)cc1)C(=O)N1CCOCC1 (configuration not stated) do in these assays?
EPAC2 antagonist: 1%; EPAC1 agonist: 32µM*; IL-2 act: 2; EPAC1 antagonist: -20%; EPAC2 ag: -2%

How did COc1ccc(S(=O)(=O)N2CCC(n3cnc4ccccc43)CC2)cc1 do in these assays?
EPAC2 antagonist: -6%; EPAC1 agonist: 7%; IL-2 act: -1; PKM2 act: 16µM*; EPAC1 antagonist: -2%; EPAC2 ag: 9%

What do the screens show for `CSCC[C@H](NC(=O)N1CCn2c1nc1ccccc12)C(=O)NCc1ccco1`?
EPAC2 antagonist: -2%; EPAC1 agonist: -2%; IL-2 act: 4; PKM2 act: 4%; EPAC1 antagonist: -2%; EPAC2 ag: -4%

What do the screens show for `CCC(C(=O)OCC(=O)Nc1ccc2[nH]c(=O)[nH]c2c1)c1ccccc1` (configuration not stated)?
EPAC2 antagonist: -1%; EPAC1 agonist: 10%; IL-2 act: -5; EPAC1 antagonist: -8%; EPAC2 ag: 5%

Results for O=C(O)c1ccccc1NS(=O)(=O)c1ccc(N/N=C/c2ccc(O)c(O)c2)c([N+](=O)[O-])c1 ?
EPAC2 antagonist: 56µM*; EPAC1 agonist: -14%; IL-2 act: 4; EPAC1 antagonist: 16µM*; EPAC2 ag: -25%

What do the screens show for `CCCC(=O)Oc1ccc(-c2nccc(C(OC)OC)n2)cc1`?
EPAC2 antagonist: 3%; EPAC1 agonist: 5%; IL-2 act: -4; PKM2 act: -4%; EPAC1 antagonist: -1%; EPAC2 ag: 6%

What do the screens show for `CCn1c(=O)cc(OCC(=O)NCCCN2CCCC2=O)c2ccccc21`?
EPAC2 antagonist: -4%; EPAC1 agonist: 6%; IL-2 act: 1; PKM2 act: -8%; EPAC1 antagonist: 4%; EPAC2 ag: 5%

How did Cc1cccc(C)c1NC(=S)NCCc1ccc(O)c(O)c1 do in these assays?
EPAC2 antagonist: 12%; EPAC1 agonist: -5%; IL-2 act: -1; PKM2 act: 28µM*; EPAC1 antagonist: 13%; EPAC2 ag: 10%
